Experimental data published in the supplement of paper PMC11150407.
The campaign covered roughly 2,100 compounds. About 180 (8.6%) showed an effect of 50% or more. The list comes from a sample in which strong results are over-represented; it also holds similar structures and randomly drawn compounds.

Each molecule was assayed on MOLM1 and UCSD/AML1 (averaged) (assay: cell viability relative to DMSO control (POC); higher = less growth inhibition). Conditions: 1 µM; 72 h.
Procedure: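 Primary viability screen in the 3q26 EVI1-high AML cell lines MOLM1 and UCSD/AML1 (1.5e3 cells/well, 384-well), compounds at 1 uM for 72 h. ATP CellTiter-Glo read-out given as percent of viable cells over DMSO control (POC), averaged over duplicates. DMSO was the negative control and 5 uM etoposide the positive control. This mapping covers the MicroSource Spectrum and Selleck anticancer libraries (drug names).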

Row | Structure (SMILES) | cell viability [%]
1 | COc1cc2c(cc1OC)[C@@H]1Cc3ccc(OC)c(OC)c3CN1CC2 | 108
2 | CN(C)CCOc1ccc(-c2nc(-c3ccncc3)c(-c3ccc4c(c3)CC/C4=N\O)[nH]2)cc1 | 76.1
3 | COc1cc(/C=C/C(=O)O)ccc1O | 104
4 | O=C1C=C2CC3(O)COc4cc(O)ccc4C3=C2C=C1O (stereo not drawn) | 99.3
5 | Cc1cnc(NC(=O)Nc2cc(Br)c(C)cc2OC[C@@H]2CNCCO2)cn1 | 46.1
6 | COc1c2ccoc2nc2c(OC)c(OCC(O)C(C)(C)O)ccc12 (stereo not drawn) | 90.2
7 | CC(C)=CC1C(CO)C1(C)C (stereo not drawn) | 104
8 | Nc1ncnc2c1ncn2[C@H]1C[C@H](O)[C@@H](CO)O1 | 90.9
9 | Nc1ncn([C@H]2C[C@H](O)[C@@H](CO)O2)c(=O)n1 [Decitabine] | 41.3
10 | Nc1ncn([C@@H]2O[C@H](CO)[C@@H](O)[C@H]2O)c(=O)n1 [Azacitidine (Vidaza)] | 84.2
11 | Nc1ncn([C@@H]2O[C@H](CO)[C@@H](O)[C@H]2O)c(=O)n1 | 77.4
12 | COc1nc(N)nc2c1ncn2[C@@H]1O[C@H](CO)[C@@H](O)[C@@H]1O [Nelarabine (Arranon)] | 109
13 | Nc1ncnc2c1ncn2[C@@H]1O[C@H](COP(=O)(O)O)[C@@H](O)[C@H]1O | 99.1
14 | Nc1nc(Cl)nc2c1ncn2[C@@H]1O[C@H](CO)[C@@H](O)[C@@H]1F [Clofarabine] | 6.72
15 | O=c1[nH]c(=O)n([C@H]2C[C@H](O)[C@@H](CO)O2)cc1F | 83.1
16 | CCc1cn([C@H]2C[C@H](O)[C@@H](CO)O2)c(=O)[nH]c1=O | 91.5
17 | Nc1nc(F)nc2c1ncn2[C@@H]1O[C@H](COP(=O)(O)O)[C@@H](O)[C@@H]1O | 74.4
18 | O=c1[nH]c(=O)n([C@H]2C[C@H](O)[C@@H](CO)O2)cc1F [Floxuridine] | 64.4
19 | Nc1nc(F)nc2c1ncn2[C@@H]1O[C@H](COP(=O)(O)O)[C@@H](O)[C@@H]1O [Fludarabine Phosphate (Fludara)] | 44.2
20 | Nc1nc(F)nc2c1ncn2[C@@H]1O[C@H](CO)[C@@H](O)[C@@H]1O [Fludarabine (Fludara)] | 53
21 | Nc1nc(Cl)nc2c1ncn2[C@H]1C[C@H](O)[C@@H](CO)O1 [Cladribine] | 5.67
22 | NC(=O)c1ccc[n+]([C@@H]2O[C@H](COP(=O)([O-])OP(=O)(O)OC[C@H]3O[C@@H](n4cnc5c(N)ncnc54)[C@H](O)[C@@H]3O)[C@@H](O)[C@H]2O)c1 | 81.6

Row | Structure (SMILES) | cell viability [%]
23 | OC[C@@H](O)[C@@H](O[C@@H]1O[C@H](CO)[C@@H](O)[C@H](O)[C@H]1O)[C@H](O)[C@@H](O)CO | 92.2
24 | COc1ccc([C@H]2Oc3cc(OC)cc(OC)c3C[C@H]2O)cc1 | 98.4
25 | COC(=O)C[C@H]1C2(C)CC34OC5(C)O[C@@]6([C@H](OC)C(OC(=O)C(C)C)[C@]7(C)C(/C(=C(/OC)C(C)C)C(=O)O[C@H]7c7ccoc7)[C@@]6(O5)[C@H](OC)[C@@]3(OC)C2OC(C)=O)[C@]14C (stereo partly drawn) | 105
26 | Cc1c(C(=O)O)c(O)cc2c1C(=O)c1c(O)c([C@@H]3O[C@H](CO)[C@@H](O)[C@H](O)[C@H]3O)c(O)c(O)c1C2=O | 92.5
27 | O=C(O)c1cccc(O)c1O | 107
28 | C[C@H]1[C@H](C)CC[C@]2(CO)CC[C@]3(C)C(=CC[C@@H]4[C@@]5(C)CC[C@H](O)C(C)(C)[C@@H]5CC[C@]43C)[C@H]12 | 110
29 | CC(=O)O[C@@H]1CC2C(C)(C)C(=O)CC[C@]2(C)C2CC[C@]3(C)C(=CC(=O)O[C@H]3c3ccoc3)[C@@]21C (stereo partly drawn) | 110
30 | COc1c(OC)c2occc2c2oc(=O)ccc12 | 117
31 | CC(=O)O[C@H]1CC[C@]2(C)[C@H]3CC=C4[C@@H]5CC(C)(C)CC[C@]5(C)CC[C@@]4(C)[C@]3(C)CC[C@H]2C1(C)C [beta-AMYRIN ACETATE] | 107
32 | CC(=O)CC(=O)CCC(=O)O | 96.2
33 | CCOC(=O)c1c(C)cc(O)cc1O | 104
34 | CC1=CCCC(C)=CCC(C)(C)C=CC1 [HUMULENE (alpha)] | 113
35 | CN(C)Cc1ccc(-c2nc3cccc4c3n2CCNC4=O)cc1 | 100
36 | Nc1ccc(-c2ccc3ncc4ccc(=O)n(-c5cccc(C(F)(F)F)c5)c4c3c2)cn1 [Torin 2] | 10
37 | CCC(=O)N1CCN(c2ccc(-n3c(=O)ccc4cnc5ccc(-c6cnc7ccccc7c6)cc5c43)cc2C(F)(F)F)CC1 [Torin 1] | 20.8
38 | COc1ccc2c3n(c(=NC(=O)c4cccnc4)nc2c1OC)CCN3 | 64.3
39 | COc1cc(C)c(C(=O)O)c(O)c1 | 100
40 | S=C(NCc1ccc2c(c1)OCO2)N1CCN(c2ncnc3c2oc2ccccc23)CC1 [Amuvatinib (MP-470)] | 77.9
41 | COC(=O)[C@@H]1OC(=O)[C@H]2O[C@@]23[C@@]1(C)CCC1[C@@]2(C)CCC(=O)C(C)(C)C2C[C@@H](OC(C)=O)[C@]13C (stereo partly drawn) | 99
42 | O=C(Nc1c[nH]nc1-c1nc2ccc(CN3CCOCC3)cc2[nH]1)NC1CC1 | 17.5
43 | CC(=O)Oc1cc(OC(C)=O)c2c(c1)O[C@H](c1ccc(OC(C)=O)c(OC(C)=O)c1)[C@H](OC(C)=O)C2 | 104
